The record followed here is PubChem BioAssay (NCI).

Some test systems named below: NCI-H23 lung; NCI-H226 lung; NCI-H322M lung; HOP-62 NSCLC; NCI-H460 lung; HOP-92 NSCLC; NCI-H522 lung; A549/ATCC NSCLC; 786-0 renal; COLO 205 colon; DU-145 prostate; K-562 leukemia; MALME-3M melanoma; MDA-MB-231 breast; RXF 393 renal; SF-268 CNS; SF-295 CNS; SF-539 CNS; UACC-257 melanoma; M14 melanoma.
Common to all, as to assay: NCI-60 one-dose screen, 48 h (100 = growth as untreated, 0 = no growth, -100 = all killed)
What all share (conditions): 10 µM unless noted

The panel holds about 83,000 compounds, 20% with a hit somewhere; the sample as a whole holds those more often.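 Cell lines were cultured in 96-well plates, exposed to a single compound concentration, and assessed for percent growth 48 hours later.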 A number with no mark means an inactive call. Calls of active or inactive are those of the source. Rule for the calls: active = growth percent below 10; inactive = the rest.

As to `Cc1ccc(S(=O)(=O)Oc2ccc(NC(=O)c3ccc(Cl)cc3)cc2)cc1`, the growth in the assay with NCI-H23 lung is 102%; in the assay with NCI-H226 lung it was 109%; in the assay on NCI-H322M lung, 91%; in the assay with HOP-62 NSCLC, 91.1%; in the assay on NCI-H460 lung, 103%; in the assay on HOP-92 NSCLC it was 102%. The growth in the assay on NCI-H522 lung was 83.8%; with A549/ATCC NSCLC, 95%; with 786-0 renal, 91.1%; in the assay on COLO 205 colon, 113%; with DU-145 prostate, 105%; in the assay with K-562 leukemia, 92.8%. Moreover, the growth with MALME-3M melanoma was 100%; in the assay on MDA-MB-231 breast, 97%; with RXF 393 renal, 115%; in the assay on SF-268 CNS it was 94.4%; in the assay with SF-295 CNS it was 93.4%; in the assay with SF-539 CNS, 93.7%. In addition, the values for the growth in the assay with UACC-257 melanoma and in the assay on M14 melanoma were 111% and 94.3%, respectively.
On to `O=c1c2cccc(Cl)c2sc2c(NCCCNCCO)nc3ccccc3c12`, for which the growth was 52.4% in the assay on NCI-H23 lung; 67.7% with NCI-H226 lung; 44% with NCI-H322M lung; 39.6% with HOP-62 NSCLC; -86.2% (active) with NCI-H460 lung; -0.275% (active) in the assay with HOP-92 NSCLC. Moreover, the growth with NCI-H522 lung is 49.5%; in the assay on A549/ATCC NSCLC, 27.5%; in the assay with 786-0 renal it was 45.6%; in the assay with COLO 205 colon it was -61.4% (active); with DU-145 prostate it was 13.9%; in the assay with K-562 leukemia, -48.1% (active). Besides, the growth in the assay on MALME-3M melanoma was 77.8%; in the assay with MDA-MB-231 breast, -25.3% (active); in the assay with RXF 393 renal, 50.3%; with SF-268 CNS, 42.1%; with SF-295 CNS, 73.9%; in the assay with SF-539 CNS, 27.4%. The growth in the assay on UACC-257 melanoma was 97%; in the assay with M14 melanoma, -72.7% (active).
Regarding `Cc1cccc(NC2=C(Cl)C(=O)c3nc(C)ccc3C2=O)c1`, the growth in the assay on NCI-H23 lung was -27.8% (active); with NCI-H226 lung, -0.0359% (active); with NCI-H322M lung, 13.5%; in the assay with HOP-62 NSCLC, 42.8%; in the assay on NCI-H460 lung, 5.47% (active); with HOP-92 NSCLC it was -68.7% (active). Moreover, the growth was -24% (active) in the assay with NCI-H522 lung; 16.7% in the assay with A549/ATCC NSCLC; 3.53% (active) with 786-0 renal; 111% in the assay on COLO 205 colon; -80.2% (active) in the assay on DU-145 prostate; 2.91% (active) in the assay with K-562 leukemia. Further, the growth was -75.3% (active) in the assay on MALME-3M melanoma; -75.1% (active) with MDA-MB-231 breast; -19.8% (active) in the assay on RXF 393 renal; 58.2% with SF-268 CNS; 12.7% with SF-295 CNS; -79% (active) in the assay with SF-539 CNS. Moreover, the growth was -80.2% (active) with UACC-257 melanoma and -45% (active) with M14 melanoma.
For `O=C(/C=C/c1cccc2ccccc12)c1ccc(NC(=O)c2ccccc2CN2C(=O)c3ccccc3C2=O)cc1`, the growth is 67.3% with NCI-H23 lung; 93.4% with NCI-H226 lung; 79.7% in the assay on NCI-H322M lung; 94.2% in the assay on HOP-62 NSCLC; 79.9% with NCI-H460 lung; 80.2% in the assay with HOP-92 NSCLC. The growth in the assay on NCI-H522 lung was 68.4%; with A549/ATCC NSCLC, 78.6%; with 786-0 renal, 97%; in the assay with COLO 205 colon it was 101%; in the assay with DU-145 prostate, 42.7%; in the assay with K-562 leukemia it was 20.2%. Moreover, the growth in the assay with MALME-3M melanoma is 79.6%; in the assay with MDA-MB-231 breast, 58.4%; in the assay with RXF 393 renal it was 91.5%; with SF-268 CNS, 75.4%; in the assay with SF-295 CNS it was 96.4%; in the assay on SF-539 CNS, 90.2%. For the same compound, the growth in the assay on UACC-257 melanoma was 88%; in the assay on M14 melanoma it was 72.8%.
For the compound `NCCCNc1nc2ccccc2c2c(=O)c3cccc(F)c3sc12`, the growth with NCI-H23 lung is 50.5%; with NCI-H226 lung, 64.1%; in the assay with NCI-H322M lung, 46.8%; in the assay with HOP-62 NSCLC it was 48.1%; in the assay with NCI-H460 lung, -57% (active); in the assay with HOP-92 NSCLC, 35.8%. The growth with NCI-H522 lung is 38.7%; with A549/ATCC NSCLC, 24%; with 786-0 renal, 52.6%; with COLO 205 colon, -43.7% (active); in the assay with DU-145 prostate, 12.6%; in the assay on K-562 leukemia, -28.2% (active). Also, the growth is 80% with MALME-3M melanoma; 6.07% (active) in the assay on MDA-MB-231 breast; 52.4% in the assay on RXF 393 renal; 45.9% with SF-268 CNS; 72.8% in the assay on SF-295 CNS; 44.2% with SF-539 CNS. Also, the figures for the growth with UACC-257 melanoma and in the assay on M14 melanoma were 93.5% and 10%, respectively.
Consider `COc1ccn2c(C(C)=O)cc(C(=O)c3ccc4c(c3)Sc3ccccc3N4)c2c1`, for which the growth was 28.3% in the assay with NCI-H23 lung; 26% in the assay with NCI-H226 lung; 42.8% in the assay on NCI-H322M lung; 20.2% in the assay with HOP-62 NSCLC; 4.07% (active) in the assay with NCI-H460 lung; 31.2% with HOP-92 NSCLC. Besides, the growth with NCI-H522 lung is -21.5% (active); in the assay with A549/ATCC NSCLC, 10.5%; in the assay with 786-0 renal, 10.7%; in the assay on COLO 205 colon, -41% (active); in the assay on DU-145 prostate, -18.3% (active); in the assay on K-562 leukemia it was 7.02% (active). Moreover, the growth in the assay with MALME-3M melanoma is 85.9%; in the assay with MDA-MB-231 breast it was -17.2% (active); with RXF 393 renal, 51.9%; in the assay on SF-268 CNS, 22.2%; with SF-295 CNS it was 13.9%; in the assay on SF-539 CNS, -11.8% (active). Also, the results for the growth in the assay with UACC-257 melanoma and in the assay on M14 melanoma were 52% and 9.58% (active), respectively.
In the case of `COc1ccc(/C=C(\C#N)n2nnc3c(F)cccc32)cc1`, the growth in the assay on NCI-H23 lung is 18%; with NCI-H226 lung, 45%; in the assay on NCI-H322M lung, 37.9%; in the assay with HOP-62 NSCLC, 28.7%; in the assay with NCI-H460 lung, 2.99% (active); in the assay on HOP-92 NSCLC it was 21.4%. Moreover, the growth in the assay on NCI-H522 lung is 11.6%; in the assay on A549/ATCC NSCLC, 35.6%; with 786-0 renal it was 15.9%; with COLO 205 colon it was -6.97% (active); with DU-145 prostate, 2.45% (active); with K-562 leukemia, 12.1%. The growth with MALME-3M melanoma was 36.8%; in the assay on MDA-MB-231 breast, 21%; in the assay with RXF 393 renal, -21.3% (active); in the assay on SF-268 CNS, 39.7%; with SF-295 CNS it was 5.51% (active); with SF-539 CNS it was -27.4% (active). Also, the growth in the assay with UACC-257 melanoma was 62.6%; in the assay with M14 melanoma, -16.2% (active).
In the case of `COc1c(B(O)O)cc(F)cc1-c1nc2ccc3[nH]ncc3c2c2c1CCCC2`, the growth in the assay with NCI-H23 lung was 0.235% (active); with NCI-H226 lung, 8.89% (active); in the assay with NCI-H322M lung it was 14.2%; in the assay on HOP-62 NSCLC, 16.1%; in the assay on NCI-H460 lung it was 5.46% (active); in the assay on HOP-92 NSCLC, 19.7%. Moreover, the growth in the assay with NCI-H522 lung is 13.1%; in the assay on A549/ATCC NSCLC, 15%; in the assay with 786-0 renal it was 1.01% (active); with COLO 205 colon, -3.77% (active); in the assay on DU-145 prostate, 11.1%; with K-562 leukemia, 30.5%. Moreover, the growth with MALME-3M melanoma is 20.3%; in the assay with MDA-MB-231 breast, 22%; with RXF 393 renal it was -34.5% (active); in the assay on SF-268 CNS, 9.38% (active); in the assay with SF-295 CNS it was 10.8%; with SF-539 CNS it was -13.4% (active). Besides, the growth is 20.1% in the assay with UACC-257 melanoma and 28.3% in the assay with M14 melanoma.
